# TRPM1 prom inh – inhibitors of MITF-dependent TRPM1 promoter reporter, primary screen, cell-based, SK-MEL-5, single point, luciferase. hit rate 0.83% among 330,000. SK-MEL-5 TRPM1 promoter luciferase, 24 h. AID 488899, 2010. inhibition, % at 12.5 µM;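 active = mean inhibition across replicates of 60% or more, whatever share of single replicates reaches that level; inconclusive = some that reach 60%, reason not given; inactive = mean inhibition across replicates below 60%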
# MITF act – activators of MITF-driven TRPM1 promoter reporter, primary screen, cell-based, SK-MEL-5, luciferase, single point | activation, % at 12.5 µM | SK-MEL-5 TRPM1-promoter luciferase, 24 h; % of positive control, neutral wells = 0 | AID 588334, 2011 | hit rate 0.75% among 300,000;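 active = mean activation of at least 80% with every replicate also reaching 80%; inconclusive = mean reaches 80% but some replicate falls short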;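 also: 0% = neutral control wells and 100% = parthenolide positive control wells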
# LMP1 NFkB inh – EBV LMP1-driven NF-kappaB luciferase reporter inhibitors, primary screen, cell-based, luminescence, single point | LMP1-induced NF-kappaB luciferase reporter cells | inhibition, % at 12.5 µM | hit rate 0.69% among 350,000; in the data active = inhibition above about 41%; inconclusive = no clear call, values can overlap the other calls;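 also: 0% = neutral control wells and 100% = reference inhibitor control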
# Wnt act – Wnt/beta-catenin pathway activators, primary screen, cell-based, plate reader, single point. Wnt/beta-catenin reporter cell assay, activator. activation, % at 9.35 µM. hit rate 1.2% among 300,000. AID 743398, 2014; in the data active = activation above about 30%, passing the limit was not always enough; inconclusive = no clear call, values can overlap the other calls;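 also: 0% = neutral control wells and 100% = positive control wells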
# esBAF inh – Bmi1 luciferase reporter increase in mESCs, primary screen, esBAF inhibitor project, mouse ES cells, Bmi1 luciferase knock-in, single point | 24 h; 100% = twice the neutral-well signal | hit rate 2% among 350,000 | reporter increase, % at 12.5 µM; in the data active = activation above about 40%; inconclusive = no clear call, values can overlap the other calls;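 also: 0% = median of the plate's neutral control wells and 100% = double that signal; a rise in the Bmi1 reporter signal indicates esBAF inhibition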
# C2C12 statin – suppressors of statin myotoxicity in C2C12 myotubes, primary screen, cell-based, single point, plate reader; C2C12 myotubes + simvastatin, ATP luminescence, 48 h; scaled: DMSO 0, geranylgeraniol control 100; rescue of ATP level, % at 7.49 µM; hit rate 0.78% among 330,000; AID 602340, 2012;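 active = mean ATP rescue above about 67%, or every replicate alone reaching that limit, limit read from the data, passing the limit was not always enough; inconclusive = no clear call, values can overlap the other calls; inactive = mean under the limit and some replicate under it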;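 also: myotubes were challenged with 10 µM simvastatin during compound exposure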
# Starred values were filed as active, the others as inactive; u = inconclusive; x = no result given; ! = not confirmed by another sample. A selection: hits, their analogues and other compounds. The true share with any hit is near 4%.
SMILES,TRPM1 prom inh,MITF act,LMP1 NFkB inh,Wnt act,esBAF inh,C2C12 statin
CC(=O)c1ccc(OC(=O)Oc2ccc(C(C)=O)cc2)cc1,-2,1,-7,-2,x,x
Cc1nn(C)cc1NC(=O)c1ccc(Br)o1,5,-5,12,-2,x,x
C[C@H]1CN([C@@H](C)CO)C(=O)c2cccc(NC(=O)Nc3ccc(C(F)(F)F)cc3)c2O[C@@H]1CN(C)S(=O)(=O)c1ccc(Cl)cc1,10,-7,2,-10,-2,113*!
O=C(/C=C/c1c(F)cccc1Cl)Nc1nc2ccccc2[nH]1,-84,u,-2,37*,x,x
CCCCC/C=C\C/C=C\C/C=C\CCCCC(=O)O,-8,5,53*,-1,1,1
CCOc1ccc(C(=O)NCc2ccccc2OC)cc1,6,1,-1,x,x,x
CCCn1cnc2c(sc3nc4c(cc32)CSC(C)(C)C4)c1=O,-62,57,-21,x,70*,1
CN1CCCCN2[C@H](CO)[C@H](c3ccc(C#Cc4ccccc4F)cc3)[C@H]2C1,x,x,x,x,-7,10
Cc1ccc(/C(O)=C2\C(=O)C(=O)N(C)C2c2ccc(F)cc2)cc1 (configuration not stated),12,-14,4,0,-1,29
CCC1CCCCN1C(=O)CSc1nnc(-c2cccc(Cl)c2)o1 (configuration not stated),x,x,-22,19,50*,6
O=C(NCC1CCCO1)c1ccc(Cl)c(F)c1F (configuration not stated),-8,8,0,x,-5,84*
CCOC(=O)CCC1(C(=O)OC)C(=O)CCCCCC=C1C(=O)OC (configuration not stated),x,x,-3,-5,-3,-1
CSc1cccc(NC(=O)/C=C/c2ccco2)c1,-42,27,-23,7,x,x
CCC12CC3CC(C1)CC(C(=O)NNC(N)=O)(C3)C2,10,-9,1,-1,1,106*
COc1ccc(C(=O)OCCc2ccc(O)cc2)cc1,-129,130*,10,17,50*,8
O=C1C(Br)=C(c2ccccc2)C(c2ccccc2)=C1c1ccccc1,80*,-77,4,x,-50,-167
O=C(O)c1ccccc1SC1CC(=O)N(c2cccc3ccccc23)C1=O (configuration not stated),-6,5,0,-2,-2,-10
CC(C)OC(=O)c1ccc(NC(=O)c2ccccc2)cc1,-57,60,-17,x,x,x
C[C@@H]1CN([C@@H](C)CO)C(=O)c2cc(-c3ccc(C(=O)N(C)C)cc3)cnc2O[C@H]1CN(C)C(=O)c1ccncc1,x,x,x,x,0,3
CN=CC1=C(O)c2ccccc2C1=O,-1,3,0,19,3,5
O=C(Cc1ccccn1)N[C@@H]1CC[C@H](CCn2cc(-c3ccccc3)nn2)O[C@@H]1CO,x,x,x,x,1,6
CCNC(=O)C[C@H]1CC[C@@H]2[C@H](COc3ccc(NC(=O)Nc4ccccc4C)cc3C(=O)N2C)O1,x,x,x,x,0,0
CCN=c1scc(-c2ccco2)n1/N=C/c1ccc(OC)c(O)c1,-63,72,-24,40*,54*,1
CCC1CCCCN1CCCNC(=O)c1ccc2nc(N3CCCCC3)sc2c1 (configuration not stated),-91,u,-30,-1,u,-7
O=C(COC(=O)c1cccnc1Cl)c1ccc(F)cc1,-5,-2,-3,4,x,x
SMILES,TRPM1 prom inh,MITF act,LMP1 NFkB inh,Wnt act,esBAF inh,C2C12 statin
O=C(Nc1ccc(N2CCCC2)c(Cl)c1)c1ccco1,-41,48,1,41*,14,-22
COc1cccc(C2Nc3ccc4ccccc4c3C3=C2C(=O)CC(C)(C)C3)c1OCC(=O)O (configuration not stated),8,-7,55*,0,0,30
CCOC(=O)C1=CCN(S(=O)(=O)c2ccc(Br)cc2)C1c1ccc(Br)cc1 (configuration not stated),x,x,x,-1,x,x
c1ccc(N=Nc2ccc(C3=NCCO3)cc2)cc1,x,x,8,44*,-36,-18
CCN(CC)C(=O)c1ccc(NS(=O)(=O)c2ccccc2)cc1,15,-12,1,-4,7,103*
CC(=O)Nc1cc2nn(-c3ccccc3)nc2cc1Cl,-26,30,-18,55*,x,x
